The source of these data is PubChem BioAssay (NCI).

Holding throughout (assay): NCI-60 one-dose screen, 48 h (100 = growth as untreated, 0 = no growth, -100 = all killed)
Common to all, as to conditions: 10 µM unless noted

Assay [1] concerns HCT-15 colon.
In assay [2] the test system is HT29 colon.
Assay [3] concerns SNB-75 CNS.
The subject of assay [4] is SNB-19 CNS.
Assay [5] has as its system U251 CNS.
Assay [6] concerns PC-3 prostate.
Assay [7] has as its system SK-MEL-5 melanoma.
The test system of assay [8] is UACC-62 melanoma.
Assay [9] deals with LOX IMVI melanoma.
Assay [10] relates to SK-MEL-28 melanoma.

This is part of a sample that, as a whole, favours compounds with a hit. Of some 83,000 tested, about 20% had one in any assay.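 The endpoint reported here, percent growth, reads 100 for growth as untreated, 0 for no net growth and -100 for all cells dead.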 Unmarked numbers belong to inactive results. Calls of active or inactive are those of the source. The calls were made as follows: active = growth percent below 10; inactive = the rest.

Take `NS(=O)(=O)c1ccc(-n2nc(-c3ccccc3)ccc2=O)cc1`: the growth is 108% in assay [1]; 112% in assay [2]; 114% in [3]; 101% in assay [4]; 99.2% in assay [5]; 96.2% in [6]. The growth is 109% in [7], 89.6% in [8], 104% in assay [9] and 104% in assay [10].
Consider `CCCCC1=c2c([nH]c3ccc(OC)cc23)=NC2C=CC=NC12` (stereo not given), for which the growth was 84.2% in [1]; 77.8% in [2]; 92.9% in [3]; 104% in assay [4]; 103% in assay [5]; 86.1% in assay [6]. Also, the growth is 84.3% in [7], 94.5% in [8], 91.4% in [9] and 112% in assay [10].
Take `Cc1nnc(/N=C2\NC(=O)/C(=C/c3ccsc3)S2)s1`: the growth is 88% in assay [1]; 90.6% in assay [2]; 74.3% in assay [3]; 100% in assay [4]; 94.6% in [5]; 89.6% in assay [6]. Moreover, the growth is 98.4% in [7], 102% in assay [8], 87.7% in assay [9] and 101% in assay [10].
For `CCOC(=O)CC[C@H](NC(=O)c1ccc(NC)c2ccccc12)C(=O)OCC`, the growth in assay [1] was 96.1%; in assay [2], 105%; in assay [3], 91.8%; in assay [4] it was 92.4%; in assay [5], 97.8%; in [6], 80.2%. Moreover, the growth in [7] was 97.2%; in [8], 89.7%; in [9], 93.8%; in assay [10], 103%.
In the case of `NC[C@@H]1CCN(c2cc3c(cc2F)c(=O)n(N)c(=O)n3Cc2ccc(-c3ccccc3)cc2)C1`, the growth was 50.1% in assay [1]; 30.4% in assay [2]; 77.9% in [3]; 102% in assay [4]; 64.5% in [5]; 71.4% in assay [6]. Moreover, the growth in assay [7] is 72.4%; in assay [8] it was 94.6%; in assay [9], 78.9%; in [10], 113%.
For the molecule `Cc1c(Cl)cccc1NC(=O)c1sc2nc3c(cc2c1N)CCCCCC3`, the growth is 24.1% in assay [1]; -10.3% (active) in assay [2]; -6.81% (active) in assay [3]; 29.1% in assay [4]; 15.7% in assay [5]; 32.9% in [6]. Further, the growth is 28.7% in assay [7], 32% in [8], 40.8% in [9] and 58.7% in assay [10].
Turning to `CC(=O)c1cnc(-c2ccccc2)nc1CBr`, the growth in assay [1] was 63.5%; in [2], 43.5%; in assay [3] it was 73.4%; in assay [4], 81%; in [5], 79.5%; in assay [6], 73%. In addition, the growth was 91.6% in assay [7], 84.3% in assay [8], -39.9% (active) in [9] and 104% in [10].
As to `Nc1c(C(=O)Nc2ccccc2)sc2nc3c(cc12)CN(C(=O)OCc1ccccc1)CC3`, the growth is 37.3% in assay [1]; 15.7% in assay [2]; 49.6% in [3]; 56.1% in [4]; 37.8% in assay [5]; 46% in assay [6]. Also, the growth was 36% in [7], 43% in assay [8], 40.8% in assay [9] and 62.3% in [10].
As for `O=C(Nc1ccc2ncnc(Nc3ccc(F)c(Cl)c3)c2c1)c1ccccc1`, the growth in assay [1] is 52.1%; in assay [2], 79%; in [3], 28.5%; in assay [4], 76.8%; in assay [5], 42.8%; in [6], 72.7%. The growth is 86.5% in assay [7], 92.2% in [8], 63.9% in [9] and 97.5% in assay [10].
Regarding `COc1ccc(C2C(c3ccccc3)C(=O)N2c2cc(OC)c(OC)c(OC)c2)cc1I` (stereo not given), the growth is 13.1% in [1]; 1.74% (active) in [2]; 57.5% in [3]; 33.4% in [4]; 15.4% in assay [5]; 22.2% in assay [6]. For the same molecule, the growth in [7] was -41% (active); in assay [8], 28.1%; in assay [9] it was 24.3%; in [10] it was 60.3%.
As to `CC(C)(C)c1ccc(O)c(Cc2cc(C(C)(C)C)ccc2O)c1`, the growth in [1] was 101%; in assay [2], 98.7%; in assay [3], 89.2%; in [4], 101%; in [5], 90.2%; in assay [6] it was 12.5%. In addition, the growth in assay [7] is 99%; in [8], 87.8%; in [9] it was 99.1%; in assay [10] it was 104%.
As for `CC1=C(CCCOC(=O)NCCCl)C2=C(C)C3(CC3)[C@@](C)(O)C(=O)C2=C1`, the growth in assay [1] was 24.9%; in [2] it was 31.1%; in assay [3] it was 58.3%; in assay [4], 57.3%; in assay [5], 54.2%; in [6], 38%. Moreover, the growth was 7.89% (active) in assay [7], 49.9% in assay [8], 61.1% in [9] and 69.3% in [10].
For the molecule `C#C[C@@]1(O)[C@@H](CO)O[C@@H](n2cc(F)c3c(N)ncnc32)[C@@H]1O`, the growth in [1] was -5.29% (active); in assay [2] it was 5.9% (active); in assay [3], -34.3% (active); in [4], 20.7%; in [5] it was 8.64% (active); in assay [6], 5.02% (active). Further, the growth in [7] was -86.9% (active); in assay [8] it was -51.9% (active); in assay [9] it was -66.3% (active); in assay [10] it was 45.2%.
